The source of these data is PubChem BioAssay (NCATS).

The source made the active and inactive calls. Calls come from the whole dose curve; as a rule, active = well fitted curve in the direction sought with a large enough effect; inactive = no such curve, though single readings can be large or run the other way.

The nature of the test: qHTS for small molecule inhibitors of Yes1 kinase: Counter Assay (AID 686950).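 Note: no kinase present so only ADP-Glo detection of a fixed ADP amount is tested; luminescence from ADP-Glo reporting ADP in a fixed ATP and ADP mixture; 0% = DMSO wells with ATP plus ADP and -100% = ATP-only wells without ADP.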 As to conditions: series mostly up to 76.9 µM; activity change, negative = inhibition: at the top concentration. In outline:
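ADP-Glo luminescence read after a 60 min room-temperature incubation of compound with an ATP/ADP mix (0.08 mM/0.02 mM) and no kinase, following a 20 min compound preincubation. Signal scaled between ATP+ADP (max) and 0.1 mM ATP-only (min) wells; Tris pH 7.5, Mg2+, DTT.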
Background: qHTS replaces the single test concentration by a dilution series.
In the case of `C[C@@H]1C[C@H]2[C@@H]3CCC4=CC(=O)C=C[C@]4(C)C3(F)[C@@H](O)C[C@]2(C)[C@@]1(O)C(=O)CO` (some centres undefined), the “activity change, negative = inhibition” value was -3.38% (inactive).

In the case of `COc1ccccc1[C@H](c1cccc2ccccc12)[C@@](C)(C#N)C(=O)N1CCC(c2cccc(C(F)(F)F)c2)CC1`, the “activity change, negative = inhibition” value is 5.28% (inactive).

For `COc1ccc2c3n(c(=NC(=O)c4cccnc4)nc2c1OC)CCN3`, the “activity change, negative = inhibition” value was 6.4% (inactive).

Turning to `Cc1csc(NC(=O)c2sc3nc4c(c(C(F)(F)F)c3c2N)CCC4)n1`, the “activity change, negative = inhibition” value was -4.64% (inactive).

As for `Cc1cc2c(C(C)C)c(O)c(O)c(C=O)c2c(O)c1-c1c(C)cc2c(C(C)C)c(O)c(O)c(C=O)c2c1O`, the “activity change, negative = inhibition” value was -2.03% (inactive).

Turning to `CC(C)(N)C(=O)N[C@H](COCc1ccccc1)C(=O)N1CCC2(CC1)CN(S(C)(=O)=O)c1ccccc12`, the “activity change, negative = inhibition” value is 2.04% (inactive).

As to `CC(C)OC(=O)C1=CN(C(=O)c2ccc(F)c(F)c2)CC(C)(C)c2c1[nH]c1ccccc21`, the “activity change, negative = inhibition” value is 1.94% (inactive).

As for `CC(c1cc2ccccc2s1)N(O)C(N)=O` (centres undefined), the “activity change, negative = inhibition” value is -0.58% [at 154 µM] (inactive).

Consider `NC(=O)c1ccc(-c2nc(-c3ccc4c(c3)OCO4)c(-c3ccccn3)[nH]2)cc1`, for which the outcome was inactive.

`O=C1[C@H](Cc2ccc(O)cc2)N2C(=O)CCN(C(=O)NCc3ccccc3)[C@H]2CN1Cc1cccc2ccccc12`: the “activity change, negative = inhibition” value was 4.03% (inactive).

Regarding `CC1(C)SCCN(S(=O)(=O)c2ccc(OCC#CCO)cc2)[C@@H]1C(=O)NO`, the “activity change, negative = inhibition” value is -1.39% (inactive).

Take `CC[C@@H](C)[C@H](NC(=O)[C@H](CC1CCCCC1)NC(=O)c1ccno1)C(=O)N1CCC2(CCc3ccccc32)CC1`: the “activity change, negative = inhibition” value is 2.54% (inactive).

For `Nc1ncnc2nc(-c3ccc(N4CCOCC4)nc3)cc(-c3cccc(Br)c3)c12`, the “activity change, negative = inhibition” value is 0.929% (inactive).

Regarding `O=C(O)[C@@H](c1ccc(OCc2ccc3ccccc3n2)cc1)C1CCCC1`, the “activity change, negative = inhibition” value is 2.69% (inactive).
